Screen size: about 200,000 compounds; about 18,000 (9%) were called active. No stated cut-off is given here; in the data, active means inhibition above about 50%; inactive means the rest. The full list was thinned out, with actives kept by preference.

A short description of this assay: antileishmanial activity against promastigotes – primary screen (AID 1063).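 Further: promastigotes grown with compound for 44 hours at 28 °C.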 Particulars: Leishmania major promastigotes, resazurin fluorescence viability; at 10 µM; stronger effect = higher value. On the technique in general: Resazurin is reduced to fluorescent resorufin, in cell work by metabolically active cells.
Broadly, the inhibition is the drop in the measured response relative to a control, in per cent. Turning to `Cc1ccc(C(=O)OC(C)CN2CCOCC2)cc1` (stereo not drawn), the inhibition was -9.42% (inactive).
Turning to `COc1cccc(CNn2cn[nH]c2=S)c1OCc1ccccc1`, the inhibition is 15.9% (inactive).
Regarding `COc1ccc(C(=O)Nc2cccc(S(C)(=O)=O)c2)cc1`, the inhibition is -0.33% (inactive).
As to `C/C(=N/OC(=O)c1cccc(C(F)(F)F)c1)c1cnccn1`, the inhibition is -8.57% (inactive).
With `O=C(Nc1cccc(-c2nc3ncccc3o2)c1)c1ccco1`, the inhibition is 100% (active).
Turning to `COc1ccc(N2CCN(C(=O)COc3ccc4c(C)cc(=O)oc4c3)CC2)cc1`, the inhibition was 1.16% (inactive).
With `CCOC(=O)N1CCN(C(c2cccnc2)c2ccc3cccnc3c2O)CC1` (stereo not drawn), the inhibition is 100% (active).
Take `COc1cc(CNCCN(C)C)ccc1OCc1c(F)cccc1Cl`: the inhibition was 66.6% (active).
On to `CCn1c2ccccc2c2cc(NC(=O)COC(=O)c3cc(S(=O)(=O)N4CCCCC4)ccc3Cl)ccc21`, for which the inhibition was 73.8% (active).
Next, `CC(C)(C)C(=O)Nc1ccc(C(=O)N/N=C/c2ccccc2OC(=O)c2ccc(Cl)cc2Cl)cc1`: 40.8% (inactive); `COC(=O)C1=C(N)Oc2cc(C)oc(=O)c2C1c1cccnc1` (stereo not drawn): 42.3% (inactive); `Cc1cc(C)cc(NC(=O)Cn2cnc3c(nnn3Cc3ccc(F)cc3)c2=O)c1`: -2.51% (inactive).
On to `CN(C(=O)COc1ccccc1)c1nnc(-c2ccncc2)s1`, for which the inhibition was -4.81% (inactive).
In the case of `COc1cccc2sc(N(CCCN(C)C)C(=O)C(c3ccccc3)c3ccccc3)nc12` it was 94.5% (active); in that of `CCN(CC)CCCNC(=O)Cn1cnc2sc(C)c(S(=O)(=O)N3CCN(c4ncccn4)CC3)c2c1=O`, 1.29% (inactive).
Consider `CSCC(NS(=O)(=O)c1ccc(C)cc1)C(=O)O` (stereo not drawn), for which the inhibition is -7.96% (inactive).
In the case of `COC(=O)C1=C(C)N(C(C)c2ccccc2)C(=O)/C1=C\c1ccco1` (stereo not drawn), the inhibition was 12.7% (inactive).
For `CCOc1cc(/C=C2/C(=N)N3OC(C)=CC3=NC2=O)ccc1OC`, the inhibition is 2.63% (inactive).
For `CN1CCN(c2ccc([N+](=O)[O-])c(Sc3nc4ccccc4[nH]3)c2)CC1`, the inhibition was 57% (active).
Consider `CC(=O)Nc1ccc(-c2csc(NC=C3C(=O)OC(C)(C)OC3=O)n2)cc1`, for which the inhibition is 0.56% (inactive).
Turning to `O=C(Nc1ccc(N2CCOCC2)cc1)c1ccc2c(c1)OCO2`, the inhibition was -0.26% (inactive).
Regarding `COc1ccc(CCc2nnc(CCC(=O)NCc3cnn(-c4ccccc4C)c3)o2)cc1`, the inhibition is 6.37% (inactive).
For `CC(OC(=O)c1ccccc1OCc1ccc(Cl)cc1)C(N)=O` (stereo not drawn), the inhibition was 10.8% (inactive).
As for `COC(=O)c1cc(NC(=O)CN2CCN(C(C)=O)CC2)cc(C(=O)OC)c1`, the inhibition was 2.15% (inactive).
As for `CN1CCN(Cc2c(O)ccc3c2oc(=O)c2ccccc23)CC1`, the inhibition is 3.53% (inactive).
On to `O=c1[nH]c(CCl)nc2cc(-c3ccc(Cl)cc3)sc12`, for which the inhibition is 96.9% (active).
Consider `Cc1cccc(NC(=O)Nc2ccc3c(c2)OCO3)n1`, for which the inhibition is -1.54% (inactive).
As for `CCOc1ccc(C(=O)NC2CCN(CC(=O)NCc3cccs3)CC2)cc1`, the inhibition is -4.61% (inactive).
In the case of `CCn1c(=S)[nH]c2sc3c(c2c1=O)CCCCC3` it was -4.76% (inactive).
In the case of `Cc1cc(SCC(=O)c2ccccc2)nc(SCC(=O)c2ccccc2)n1` it was -2.75% (inactive); in that of `O=C1COc2ccc(C(=O)COC(=O)C3CC(O)CN3S(=O)(=O)c3ccc(Cl)cc3)cc2N1` (stereo not drawn), -7.23% (inactive).
Turning to `Cc1nnc(SCC(=O)NCCOc2ccc(Cl)cc2)n1-c1ccccc1`, the inhibition was -1.38% (inactive).
For `CCCCOc1ccc(C(=O)NN2CCN(C)CC2)cc1`, the inhibition was -6.12% (inactive).
Take `CCN1CCN(C(=O)c2ccccc2N(C)S(=O)(=O)c2ccc(C)cc2)CC1`: the inhibition is -0.79% (inactive).
As to `CCCOc1ccc(NC(=O)CC2C(=O)N(C)C(=S)N2Cc2ccc3c(c2)OCO3)cc1` (stereo not drawn), the inhibition is 3.31% (inactive).
In the case of `CCCCOc1ccc(-c2nnc(-c3ccco3)o2)cc1` it was -7.38% (inactive); in that of `COc1ccc(NC(C)=O)cc1NC(=O)CN1CCN(c2ccccn2)CC1`, -3.06% (inactive).
As to `Cc1nc([N+](=O)[O-])cn1CC(=O)Nc1ccc2c(c1)OCO2`, the inhibition was -4.99% (inactive).
In the case of `Cc1ccc(S(=O)(=O)N(Cc2ccc(Cl)cc2)c2ccccc2C(=O)NCc2cccnc2)cc1` it was 93.2% (active).
Consider `CCOC(=O)c1cccc(NC(=O)CCOc2ccccc2)c1`, for which the inhibition is 9.18% (inactive).
For `CC(C)n1c(=O)[nH]c2cc(C(=O)Nc3ccccc3)ccc21`, the inhibition is -2.18% (inactive).
On to `Cc1ccccc1NC(=O)c1ccccc1`, for which the inhibition is -0.75% (inactive).
On to `CCOP(=O)(OCC)C(Nc1ccc([N+](=O)[O-])cc1)c1ccc(Cl)cc1` (stereo not drawn), for which the inhibition is 36.9% (inactive).
For `COc1ccc(C2CC(c3cccs3)=NN2C(=O)CSc2nnc(N)s2)cc1OC` (stereo not drawn), the inhibition is 2.75% (inactive).
As for `Cc1ccccc1NC(=O)c1nn(-c2ccc(F)c(F)c2)ccc1=O`, the inhibition is -0.26% (inactive).
Regarding `O=c1[nH]c2cccnc2n(CCNc2ncc(C(F)(F)F)cc2Cl)c1=O`, the inhibition was -4.9% (inactive).
Next, `CN(c1ccc(OCC(=O)OCC(=O)Nc2cccc([N+](=O)[O-])c2)cc1)S(=O)(=O)c1ccc(F)cc1`: -5.95% (inactive); `COC(=O)c1ccc(C2CC(=O)Nc3cc(OC)c(OC)cc32)cc1` (stereo not drawn): 53.2% (active).
In the case of `COc1ccc2oc(=O)c(C(=O)N3CCCC3)cc2c1` it was -7.26% (inactive).
In the case of `NS(=O)(=O)c1cccc(NC(=O)CN2CCCc3ccccc32)c1` it was -1.56% (inactive).
Consider `Cc1noc(C)c1COc1ccc2ccc(=O)oc2c1`, for which the inhibition is -4.27% (inactive).
For `CCc1nnc(NC(=O)Cc2cccs2)s1`, the inhibition was -5.86% (inactive).
As for `O=C(COc1cc(Cl)c(Cl)cc1Cl)NCCc1ccccn1`, the inhibition is -5.85% (inactive).
Regarding `O=C(Nc1ccc2ccccc2c1)/C(=C\c1ccc2c(c1)OCO2)NC(=O)c1ccco1`, the inhibition was 1.7% (inactive).
With `OC(COc1ccc(CN2CCSCC2)cc1)CN1CCCCC1` (stereo not drawn), the inhibition was 19% (inactive).
For `Cc1csc(OCC(=O)Nc2ccc(C)c(C)c2)n1`, the inhibition was -3.8% (inactive).
As to `COc1ccc(CC(=O)NC(C)CCc2ccccc2)cc1` (stereo not drawn), the inhibition was -3.88% (inactive).
With `COc1ccc(/C=C/CN2CCN(Cc3ccc(C)cc3)C(CCO)C2)cc1` (stereo not drawn), the inhibition is 67.4% (active).
On to `CC(CC(=O)O)C(=O)c1ccc(Cl)c([N+](=O)[O-])c1` (stereo not drawn), for which the inhibition was -1.01% (inactive).
On to `Cc1[nH]c2ccccc2c1C(=O)COC(=O)C(C)C`, for which the inhibition was -4.11% (inactive).
In the case of `COc1cc(OC)nc(N/N=C(\c2ccccc2)c2ccncc2)n1` it was -5.12% (inactive).
Take `CCOC(=O)CCNC(=O)N1CCCC(C(=O)c2ccccc2SC)C1` (stereo not drawn): the inhibition was -1.7% (inactive).
For `Cc1ccc(C(=O)c2ccc(N3CCN(C)CC3)c([N+](=O)[O-])c2)cc1`, the inhibition was 12.3% (inactive).
For the compound `CCC(c1nnnn1C1CCCC1)N1CCN(C(=O)c2ccco2)CC1` (stereo not drawn), the inhibition is -6.05% (inactive).
`C=CCNc1nnc(C)c2ccccc12`: the inhibition is 8% (inactive).
Consider `NC(=O)c1ccc(NC(=O)COC(=O)C(Cc2ccccc2)NC(=O)c2ccccc2)cc1` (stereo not drawn), for which the inhibition is 1.11% (inactive).
As for `COc1ccc(O)c(C=Nc2cc(C)on2)c1`, the inhibition is -9.53% (inactive).
For `CCc1ccc(C(=O)OCC(=O)NCC(F)(F)F)cc1`, the inhibition is 4.83% (inactive).
Regarding `Cc1ccc(C(=O)Nc2cccc3ncccc23)cc1[N+](=O)[O-]`, the inhibition is 0.51% (inactive).
In the case of `Cc1nn(C)c(C)c1S(=O)(=O)N1CCC(CO)(Cc2ccc(Cl)cc2)CC1` it was 2.5% (inactive).
Take `CN(CC(=O)NC1CCCC1)S(=O)(=O)c1cnc[nH]1`: the inhibition is -0.93% (inactive).
As for `CCc1ccc(NC(=O)Nc2ccncc2)cc1`, the inhibition is 24.8% (inactive).
For `CC(=O)c1ccc(N=C2SCCCN2C(=O)C2CCCCC2)cc1`, the inhibition was 85.8% (active).
Take `Cc1ccccc1-c1n[nH]c(=S)n1C`: the inhibition was -18.2% (inactive).
With `CCn1c(SCc2cc(=O)n3ccsc3n2)nc2ccccc21`, the inhibition is -1.53% (inactive).
For `O=C(O)/C=C/c1ccc(S(=O)(=O)N2CCCCCC2)cc1`, the inhibition is -3.02% (inactive).
Regarding `COc1ccccc1NC(=O)/C=C/C(N)=O`, the inhibition is 59.7% (active).
As to `CCc1c(C)nc2c(OC)cccc2c1Cl`, the inhibition is -3.45% (inactive).
For the compound `S=C(NCCc1ccccc1)NCc1ccccc1Cl`, the inhibition is -3.26% (inactive).
In the case of `Cc1ccccc1Nc1nc(N)nc(CSc2ccccc2)n1`, the inhibition was 58.8% (active).
For `O=C(c1cccc(S(=O)(=O)Nc2ccccc2Cl)c1)N1CCN(C(=O)c2ccco2)CC1`, the inhibition was -0.85% (inactive).
For the compound `O=C(CSc1nc2ccccc2[nH]1)c1cccs1`, the inhibition is 8.11% (inactive).
`COc1ccc(O[C@H]2C=C[C@@H](c3ccccc3)O[C@@H]2CO/N=C/C[C@@H]2C=C[C@H](OC(C)=O)[C@@H](COC(C)=O)O2)cc1`: the inhibition is 5.12% (inactive).
With `CN(C)NC(=O)C(NC(=O)c1ccc(N)cc1)C12CC3CC(CC(C3)C1)C2` (stereo not drawn), the inhibition is 3.34% (inactive).
`CN1CCN(CC(=O)Nc2sc3c(c2C#N)CCC(C(C)(C)C)C3)CC1` (stereo not drawn): the inhibition was 100% (active).
Turning to `CCn1cc(C(=O)Nc2cc(C)ccc2C)c(=O)c2ccc(C)nc21`, the inhibition was 1.39% (inactive).
With `Cc1cc(OCC(=O)NC2CCN(C)CC2)ccc1[N+](=O)[O-]`, the inhibition was 55% (active).
Next, `OC(COCC1COc2ccccc2O1)CN1CCN(c2ccc(F)cc2)CC1` (stereo not drawn): 12% (inactive); `COc1cccc(NC(=O)CN(C)C(C)C(=O)Nc2ccc(C#N)cc2)c1` (stereo not drawn): 5.24% (inactive).
Turning to `CN(C)c1ccc(/C=N/N(Cc2ccccc2)c2ccccc2)cc1`, the inhibition is 3.58% (inactive).
For `CCc1ccccc1NC(=S)N(CCN1CCCCCC1)Cc1ccco1`, the inhibition is 21.6% (inactive).
For `CCN(CC)CCCSc1nc2ccccc2s1`, the inhibition is 70.2% (active).
For the compound `COCCn1c(Cc2cccn2C)nnc1SCC(=O)Nc1nccs1`, the inhibition was 1.7% (inactive).

The values are drawn from PubChem BioAssay AID1063 (University of Pittsburgh Molecular Library Screening Center, 2008).
